FUS yeast rescue – rescues growth of FUS-expressing yeast; S. cerevisiae FUS-expressing, growth rescue, OD600, 24 h; Potency, µM (top dose mostly 76.6 µM), most hits filed as activators; hit rate 0.24% among 390,000; AID 1347120;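 note: plate controls were DMSO vehicle for no effect and reference control for full effect; nearly all actives have a fitted effect of over 55% in size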
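Yeast expressing FUS under galactose induction, OD 0.005 in 2% galactose medium; compounds in a dilution series, 24 h at 30C. Growth rescue by absorbance at 600 nm; CP55940 positive control, DMSO negative.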
aSyn yeast inh – rescues yeast growth from alpha-synuclein toxicity | Yeast expressing alpha-synuclein, growth rescue, BacTiter-Glo, 24 h | Potency, µM (top dose mostly 46.1 µM), inactives show at the top dose growth rescue (activation), most hits filed as activators | hit rate 0.14% among 370,000 | AID 652106; note: % of control where 0% means no effect; nearly all actives have a fitted effect of over 65% in size
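Readout is rescue of growth in alpha-synuclein-expressing yeast, so inhibitors of toxicity appear as activators. Growth after 24 hr at 30 deg C in galactose medium is quantified by luminescence.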
TDP43 rescue – inhibitors of TDP-43 toxicity in yeast; hit rate 1.8% among 410,000; AID 652104; TDP-43 expressing yeast growth rescue, BacTiter-Glo, 24 h; Potency, µM (series often up to 46.1 µM), for inactives: at the top dose growth rescue (activation), actives largely listed as activators; note: % of control where 0% means no effect; nearly all actives have a fitted effect of over 50% in size
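In this qHTS, compounds that restore growth of yeast expressing TDP-43 appear as activators. Cells (OD600=0.02, galactose medium, raffinose-pregrown) are incubated with compound 24 hr at 30 deg C and growth is quantified by BacTiter-Glo.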
Abeta rescue – restores growth of yeast expressing A-beta42 peptide. yeast expressing A-beta42, growth rescue, OD600, 48 h; response scale: 0% DMSO, 100% iron-clioquinol control. Potency, µM (highest dose often 46.1 µM), most hits filed as activators. hit rate 0.063% among 410,000. AID 1347071; note: nearly all actives have a fitted effect of over 55% in size
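Yeast A-beta toxicity model in growth medium with pinned compounds, 48 h at 30 C; growth read as absorbance at 600 nm. Normalized to FeCl3/clioquinol equimolar mix (positive) and DMSO (negative).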
Numbers without * were called inactive; i = inactive; ? = inconclusive; / = not tested or not shown. Sampled rows, rich in hits. Any-hit rate of the full collection: about 2.1%. Calls come from the whole dose curve; as a rule, active = well fitted curve in the direction sought with a large enough effect; inconclusive = small, poorly fitted or top-dose-only effect, or another doubt; inactive = no such curve, though single readings can be large; an effect the other way counts as inactive or inconclusive. Potency is the fitted concentration of half-maximal effect.

SMILES | FUS yeast rescue | aSyn yeast inh | TDP43 rescue | Abeta rescue
O=C(Nc1ccccc1)N1CCC(c2ccccc2)C1 (stereo not given) | i | -5% | 28% | i
Cc1ccc(C2N=C(Nc3nc4ccccc4o3)NC3=C2C(=O)CC(C)(C)C3)cc1 (stereo not given) | / | 1% | / | /
COc1ccc(-c2cc(C(=O)N3CCCc4ccccc43)no2)cc1OC | ? | -12% | 16µM* | i
COc1ccccc1NC(=S)N(Cc1ccccc1)Cc1ccccn1 | i | 4% | 22µM* | ?
COc1ccc(CSc2ccc(-c3nc4ccccn4c3NCc3ccccc3)cc2OC)cc1 | ? | -33% | 35µM* | i
Cc1ccc(N(C)C(=O)Cn2cnc3onc(-c4ccc(F)cc4)c3c2=O)cc1C | i | ? | -8% | i
Cc1nc(N)nc(N)c1-c1ccc(Cl)c(Cl)c1 | / | 3% | -3% | i
CC[C@H](C)[C@H]1O[C@]2(CC[C@@H]1C)C[C@@H]1C[C@@H](CC=C(C)[C@@H](O[C@H]3C[C@H](OC)[C@@H](O[C@H]4C[C@H](OC)[C@@H](O)[C@H](C)O4)[C@H](C)O3)[C@@H](C)C=CC=C3CO[C@@H]4[C@H](O)C(C)=C[C@@H](C(=O)O1)[C@]34O)O2 | 7.1µM* | 25% | 10% | i
CCCCOc1ccc(C(=O)Oc2cc(C)[nH]c(=O)c2[N+](=O)[O-])cc1 | i | -2% | 18µM* | i
Cc1cccc(N2C(S)=C(C#N)C(=O)NC23CCCCC3)c1 | / | 8% | -25% | i
CCn1c2ccccc2c2cc([N+](=O)[O-])ccc21 | i | 11% | -23% | i
CS(=O)(=O)c1ncc(Cl)c(C(=O)Nc2ccc(OC(F)F)cc2)n1 | i | 13% | / | i
Cc1cc(C)c2c(CC(=O)Nc3ccc(S(=O)(=O)N4CCCC(C)C4)cc3)coc2c1 (stereo not given) | i | / | 1% | i
COc1ccc(OC)c(N(CC(=O)N2CCN(c3cc(Cl)ccc3C)CC2)S(C)(=O)=O)c1 | 28µM* | 2% | -20% | i
O=C(NCCSc1c[nH]c2ccccc12)c1ccc(Br)o1 | i | 10% | 18µM* | i
COc1cc(OC)c(NC(=O)c2nn(C)c3c2COc2ccccc2-3)cc1Cl | i | / | 9% | i
O=C(NC(=S)Nc1cccc2cccnc12)c1ccccc1 | i | 0% | 15% | i
CCOCCCNC(=S)N1CCN(c2nc(-c3ccccc3)cs2)CC1 | i | -4% | 20µM* | ?
O=C1CN(C(=O)C2CCCCC2)C=CN1CCc1ccccc1Br | i | / | / | /
COc1cccc(Cn2c(C(C)n3c(-c4cnccn4)nc4ccccc43)nc3ccccc32)c1 (stereo not given) | ? | ? | 14µM* | i
O/N=C(\c1ccc(Cl)cc1)c1ncc(C(F)(F)F)cc1Cl | i | -16% | 13µM* | i
CC(C)NC(=S)N/N=C/c1ccc(C(C)(C)C)cc1 | i | -6% | 0% | 5.6µM*
CCCCn1c(CN2CCN(c3cccc(Cl)c3)CC2)nc2c1c(=O)n(C)c(=O)n2C | i | 2% | 20µM* | i
O=C(c1cccc(Cl)c1)N1CCC(c2nc3ccccc3o2)CC1 | i | / | 13µM* | i
O=c1[nH]cc(CCc2ccccc2)c2ncncc12 | / | -3% | / | /
SMILES | FUS yeast rescue | aSyn yeast inh | TDP43 rescue | Abeta rescue
CCOc1ccccc1NC(=S)Nc1ncccc1C | / | -11% | 14µM* | i
CCOc1ccccc1C(=O)N1CCC(n2nnc3cc(C(F)(F)F)ccc32)CC1 | i | 9% | ? | i
O=C(CSc1ncccn1)N/N=C/c1ccc(OC2CSC2)cc1 | i | 6% | 11µM* | i
CCOc1ccc(-n2nc(CO)c(C(=O)NCc3ccccn3)n2)cc1 | i | / | 24% | i
NC(=S)Cc1nc(-c2ccc(Cl)cc2)cs1 | i | -27% | ? | 6.3µM*
O=C(c1ccncc1F)N1CCC(n2nnc3ncccc32)CC1 | i | / | / | /
COc1cc(C(=O)N2CCc3c([nH]c4ccccc34)C2c2ccc(C)cc2)cc(OC)c1OC (stereo not given) | 14µM* | / | 2% | i
O=[N+]([O-])c1ccc2nc(COCc3nc4ccccc4[nH]3)[nH]c2c1 | i | / | / | /
O=C(CSc1nnc(-c2cccnc2)n1Cc1ccco1)Nc1ccc(Cl)c(Cl)c1 | i | / | / | /
C=CCn1c(SCc2ccc(C#N)cc2)nnc1-c1cccc(Cl)c1 | i | 6% | 14µM* | i
CC(C)(C)C(=O)OC12CCCN(C1)/C(=C/c1cccc(Cl)c1)C2 (stereo not given) | i | / | / | /
CC(C)CN1C(=O)/C(=C/c2cccs2)NC1=S | i | -23% | 25µM* | i
N#Cc1cn(CCOc2ccc(F)cc2)c2ccccc12 | i | 28% | 20µM* | ?
Cc1ccc(O)c(C(=O)CC(=O)c2cccc(F)c2)c1 | i | 16µM* | -49% | i
O=C(Nc1ccc(Br)cc1)c1ccc2ncsc2c1 | i | -6% | 3.2µM* | i
CCn1c(NC(=O)c2ccccc2)nc2ccccc21 | i | 3% | ? | i
COc1ccc(-c2ccc3c(N)c(C(=O)NCc4ccc(C)cc4)sc3n2)cc1 | i | / | 3% | i
CCc1ccc(NC(=O)c2nc(SCc3ccccc3F)ncc2Cl)cc1 | / | 2% | / | /
NCCCN(Cc1ccc(Cl)c(Cl)c1)c1ccc(Br)cn1 | / | -34% | / | /
CCCc1ccc(C2=Nn3c(nnc3C(C)C)SC2)cc1 | ? | -19% | 15% | i
COc1ccc(C(C#N)=Cc2cccc(OC)c2OC)cc1 | i | -23% | 18µM* | i
Cc1cc2nc(C(C)(C)C)c(Cc3ccsc3)n2c(C)c1Br | i | -13% | 13µM* | ?
CC#CC(=O)N[C@H]1CC[C@@]23CCCN2C(=O)CCC[C@H]3[C@H]1C | i | / | / | /
c1ccc2c(c1)CCN(c1nc3ccccc3n3cnnc13)C2 | i | -6% | 35µM* | i
O=C(Nc1nnc(SCc2ccc(F)cc2)s1)c1ccccn1 | i | 4.5µM* | -27% | i
SMILES | FUS yeast rescue | aSyn yeast inh | TDP43 rescue | Abeta rescue
N#C/C(=C\c1c[nH]c2ccccc12)C(=O)c1ccc(O)c(O)c1 | / | 9% | / | /
CCCCc1nc(NCCNC(=O)c2ccco2)c(C#N)c2c1CSC(C)(C)C2 | ? | -2% | ? | i
Cc1ccc(-n2ncc3c(NCCc4ccccc4)ncnc32)cc1C | i | / | ? | i
O=C1CC2(CCN(S(=O)(=O)c3ccccc3)CC2)Oc2ccccc21 | i | 15% | 20µM* | i
CC(SC#N)C(=O)C12CC3CC(CC(C3)C1)C2 (stereo not given) | i | 6% | 11µM* | i
O=C(O)c1cncc(C#CCC2CCCCC2)c1 | i | 3% | 14µM* | i
CCc1ccccc1S(=O)(=O)Cc1ccc(C(=O)NCc2ccc(Cl)cc2)o1 | i | / | 35µM* | i
c1ccc(-c2c[nH]c3cccc(-c4cc5ccccc5o4)c23)cc1 | i | / | / | /
COc1ccc(OC)c(/C=C/C(=O)N2CCN(S(=O)(=O)c3cc(C)ccc3C)CC2)c1 | 32µM* | 1% | 8% | i
Cc1c(C(=O)Nc2cccnc2)oc2ccc(Br)cc12 | i | -11% | 8.9µM* | i

Bioassay records from PubChem BioAssay.
